Where a name gives a salt, the structure may show the parent alone. Unmarked numbers belong to inactive results.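 How the source made its calls: active = HIS4 sensitivity z-score above 5 vs DMSO controls; inactive = score 5 or below.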
system: S. cerevisiae NKY1551 his4x/his4B, sporulating; test: HIS4 meiotic recombination assay sensitivity score (z-score vs DMSO controls); higher = stronger inhibition of sporulation/recombination, active = hit call of the paper
Protocol: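 NIH Clinical Collection compounds were added 1:100 from stock (about 100 µM final) to S. cerevisiae. Growth: average doubling time (AvgG) over 24 h of BY4741 (wild-type) or AD1-9 (drug-efflux-pump deficient) in rich media. HIS4: the his4x/his4B heteroallelic recombination reporter strain (SK1) was sporulated 5 h with compound at 30°C, then colony density was read on -his plates after 48 h. Sensitivity score = (compound − mean of 8 DMSO controls)/SD of DMSO controls. Hit cutoffs are >2 for growth and >5 for sporulation.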

| SMILES | HIS4 meiotic recombination assay sensitivity score |
| --- | --- |
| CC(=O)O[C@@]12CO[C@@H]1C[C@H](O)[C@@]1(C)C(=O)[C@H](O)C3=C(C)[C@@H](OC(=O)[C@H](O)[C@@H](NC(=O)OC(C)(C)C)c4ccccc4)C[C@@](O)([C@@H](OC(=O)c4ccccc4)[C@H]21)C3(C)C [Docetaxel] (stock concentration (mM, diluted 1:100): 10) | -1.69 |
| CN1CCCCC1CCN1c2ccccc2Sc2ccc([S+](C)[O-])cc21 (stereo not given) [Mesoridazine] (stock concentration (mM, diluted 1:100): 10) | -1.59 |
| CCCCc1nc(Cl)c(CO)n1Cc1ccc(-c2ccccc2-c2nnn[nH]2)cc1 [Losartan potassium] (stock concentration (mM, diluted 1:100): 9.2) | -1.2 |
| Cc1[nH]cnc1CN1CCc2c(c3ccccc3n2C)C1=O [Alosetron hydrochloride] (stock concentration (mM, diluted 1:100): 8.9) | -3.51 |
| CC(=O)O[C@]1(C(C)=O)CC[C@H]2[C@@H]3C=C(C)C4=CC(=O)CC[C@]4(C)[C@H]3CC[C@@]21C [Megestrol acetate] (stock concentration (mM, diluted 1:100): 10) | -2.67 |
| Nc1nnc(-c2cccc(Cl)c2Cl)c(N)n1 [Lamotrigine] (stock concentration (mM, diluted 1:100): 10.3) | -1.72 |
| COc1ccc(C2CNC(=O)C2)cc1OC1CCCC1 (stereo not given) [Rolipram] (stock concentration (mM, diluted 1:100): 10) | -0.47 |
| O=C1C(c2c(O)[nH]c3ccccc23)=Nc2ccccc21 [Indarubicin] (stock concentration (mM, diluted 1:100): 10) | -1.36 |
| C[N+]1(C)CCC(OC(=O)C(O)(c2ccccc2)C2CCCC2)C1 (stereo not given) [Glycopyrrolate] (stock concentration (mM, diluted 1:100): 10) | -0.65 |
| O=C(O[C@@H]1Cc2c(O)cc(O)cc2O[C@@H]1c1cc(O)c(O)c(O)c1)c1cc(O)c(O)c(O)c1 [Epigallocatechin gallate] (stock concentration (mM, diluted 1:100): 10) | 0.29 |
| CO[C@H]1O[C@@H]2O[C@@]3(C)CC[C@H]4[C@H](C)CC[C@@H]([C@H]1C)[C@@]24OO3 [Artemether] (stock concentration (mM, diluted 1:100): 10) | -0.64 |
| CC1(C)C[C@@H]1C(=O)N/C(=C\CCCCSC[C@H](N)C(=O)O)C(=O)O [Cilastatin] (stock concentration (mM, diluted 1:100): 9.4) | -0.68 |
| CN(CCOc1ccc(CC2SC(=O)NC2=O)cc1)c1ccccn1 (stereo not given) [Rosiglitazone maleate] (stock concentration (mM, diluted 1:100): 7.6) | 0.95 |
| CO[C@H]1/C=C/O[C@@]2(C)Oc3c(C)c(O)c4c(c3C2=O)C2=NC3(CCN(CC(C)C)CC3)NC2=C(NC(=O)/C(C)=C\C=C\[C@H](C)[C@H](O)[C@@H](C)[C@@H](O)[C@@H](C)[C@H](OC(C)=O)[C@@H]1C)C4=O [Rifabutin] (stock concentration (mM, diluted 1:100): 10) | -1.4 |
| CN1C2CCCC1CC(NC(=O)c1nn(C)c3ccccc13)C2 (stereo not given) [Granisetron hydrochloride] (stock concentration (mM, diluted 1:100): 9) | 0.28 |
| CN(C)[C@@H]1C(O)=C(C(=O)NCN2CCCC2)C(=O)[C@@]2(O)C(O)=C3C(=O)c4c(O)cccc4[C@@](C)(O)[C@H]3C[C@@H]12 [Rolitetracycline] (stock concentration (mM, diluted 1:100): 10) | 3.05 |
| CC[C@H](C)C(=O)O[C@H]1CCC=C2C=C[C@H](C)[C@H](CC[C@@H]3C[C@@H](O)CC(=O)O3)[C@H]21 [Mevastatin] (stock concentration (mM, diluted 1:100): 10) | 1.32 |
| CC(C)OC(=O)CCC/C=C\C[C@@H]1[C@@H](CC[C@@H](O)CCc2ccccc2)[C@H](O)C[C@@H]1O [Latanoprost] (stock concentration (mM, diluted 1:100): 10.3) | 0.65 |
| COc1ccccc1OCC(O)CN1CCN(CC(=O)Nc2c(C)cccc2C)CC1 (stereo not given) [Ranolazine dihydrochloride] (stock concentration (mM, diluted 1:100): 8.6) | -1.05 |
| N#Cc1ccc(C(c2ccc(C#N)cc2)n2cncn2)cc1 [Letrozol] (stock concentration (mM, diluted 1:100): 10) | -0.01 |

| SMILES | HIS4 meiotic recombination assay sensitivity score |
| --- | --- |
| CC=CC(=O)N(CC)c1ccccc1C [Crotamiton] (stock concentration (mM, diluted 1:100): 10.3) | 3.54 |
| CCc1nn(CCCN2CCN(c3cccc(Cl)c3)CC2)c(=O)n1CCOc1ccccc1 [Nefazodone] (stock concentration (mM, diluted 1:100): 9.3) | 3 |
| CCOC(=O)OC(C)OC1=C(C(=O)Nc2ccccn2)N(C)S(=O)(=O)c2ccccc21 (stereo not given) [Ampiroxicam] (stock concentration (mM, diluted 1:100): 10) | 1.18 |
| O=C(O)/C=C/c1ccc(Cn2ccnc2)cc1 [Ozagrel hydrochloride] (stock concentration (mM, diluted 1:100): 8.6) | 0.54 |
| CN1[C@@H](CC(=O)c2ccccc2)CCC[C@H]1C[C@H](O)c1ccccc1 [Lobeline hydrochloride] (stock concentration (mM, diluted 1:100): 10) | 0.57 |
| OCCOCCN1CCN(C2=Nc3ccccc3Sc3ccccc32)CC1 [Quetiapine hemifumarate] (stock concentration (mM, diluted 1:100): 7.7) | 5.3 (active) |
| N[C@@H](C(=O)N[C@@H]1C(=O)N2C(C(=O)O)=C(Cl)CS[C@H]12)c1ccccc1 [Cefaclor] (stock concentration (mM, diluted 1:100): 10) | 1.51 |
| O=C(O)C[C@H](O)C[C@H](O)/C=C/c1c(C2CC2)nc2ccccc2c1-c1ccc(F)cc1 [Livalo] (stock concentration (mM, diluted 1:100): 5) | -3.02 |
| Clc1ccccc1C(c1ccccc1)(c1ccccc1)n1ccnc1 [Clotrimazole] (stock concentration (mM, diluted 1:100): 10) | -0.98 |
| CC(=O)[C@H]1CC[C@H]2[C@@H]3CCC4=CC(=O)CC[C@]4(C)[C@H]3CC[C@]12C [Progesterone] (stock concentration (mM, diluted 1:100): 10) | 6.09 (active) |
| C[C@@H](O)[C@H]1C(=O)N2C(C(=O)O)=C(S[C@@H]3CN[C@H](C(=O)N(C)C)C3)[C@H](C)[C@H]12 [Meropenem] (stock concentration (mM, diluted 1:100): 11.4) | -1.58 |
| COc1ccccc1OCCNCC(O)COc1cccc2[nH]c3ccccc3c12 (stereo not given) [Carvedilol] (stock concentration (mM, diluted 1:100): 10) | 0.66 |
| Cc1c(OCC(F)(F)F)ccnc1C[S+]([O-])c1nc2ccccc2[nH]1 (stereo not given) [Lansoprazole] (stock concentration (mM, diluted 1:100): 10.1) | 1.42 |
| C[C@H](CCC(=O)O)[C@H]1CC[C@H]2[C@@H]3C(=O)C[C@@H]4CC(=O)CC[C@]4(C)[C@H]3CC(=O)[C@]12C [Dehydrocholic acid] (stock concentration (mM, diluted 1:100): 10) | -0.93 |
| C[C@@H]1C[C@H]2[C@@H]3C[C@H](F)C4=CC(=O)C(Cl)=C[C@]4(C)[C@@]3(F)[C@@H](O)C[C@]2(C)[C@@]1(O)C(=O)CO [Halometasone monohydrate] (stock concentration (mM, diluted 1:100): 10) | -1.12 |
| CN(CCOc1ccc(CC2SC(=O)NC2=O)cc1)c1ccccn1 (stereo not given) [Rosigltazone hydrochloride] (stock concentration (mM, diluted 1:100): 8.2) | 2.69 |
| C[C@H]1[C@H](OC(=O)CCC(=O)O)O[C@@H]2O[C@@]3(C)CC[C@H]4[C@H](C)CC[C@@H]1[C@@]24OO3 [Artesunate] (stock concentration (mM, diluted 1:100): 10) | 0.08 |
| NC1CCN(c2cccc(Cl)n2)CC1 (stock concentration (mM, diluted 1:100): 10) | 2.37 |
| Cn1c(NCCN(CCO)CCCc2ccc([N+](=O)[O-])cc2)cc(=O)n(C)c1=O [Nifekalant hydrochloride] (stock concentration (mM, diluted 1:100): 9.2) | -0.61 |
| CN(C)CCOc1ccc(/C(=C(/CCCl)c2ccccc2)c2ccccc2)cc1 [Toremifene citrate] (stock concentration (mM, diluted 1:100): 10) | 3.57 |
